From PubChem BioAssay
Rab9 prom act = activates the Rab9 promoter; Potency, µM (doses to about 9.22 µM), for inactives: at the top dose activation, negative = inhibition, usual class: activators; AID 485297; 320,000 tested, 2.8% active; Huh7 Rab9 promoter-luciferase reporter, luminescence, 24 h; also: % of control where 0% means no effect; nearly all actives have a fitted effect of over 60% in size
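Huh7 cells stably carrying Rab9 promoter–luciferase reporter, plated 1500 cells/well, compound added after 2 h and incubated 24 h at 37 °C; luciferase luminescence then read after 10 min with detection reagent.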
FLuc counter = inhibits or activates purified firefly luciferase, miR-21 counter-screen; AID 588342; 360,000 tested, 6.9% active; P08659; purified FLuc, Km substrates, luminescence inhibition; Potency, µM (doses to about 57.5 µM), for the others: top-dose activity change, negative = inhibition, most hits filed as inhibitors;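 also: plate controls were vehicle for no effect and reference inhibitor for full effect; nearly all actives have a fitted effect of over 55% in size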
Target sequence (P08659 whole entry, looked up): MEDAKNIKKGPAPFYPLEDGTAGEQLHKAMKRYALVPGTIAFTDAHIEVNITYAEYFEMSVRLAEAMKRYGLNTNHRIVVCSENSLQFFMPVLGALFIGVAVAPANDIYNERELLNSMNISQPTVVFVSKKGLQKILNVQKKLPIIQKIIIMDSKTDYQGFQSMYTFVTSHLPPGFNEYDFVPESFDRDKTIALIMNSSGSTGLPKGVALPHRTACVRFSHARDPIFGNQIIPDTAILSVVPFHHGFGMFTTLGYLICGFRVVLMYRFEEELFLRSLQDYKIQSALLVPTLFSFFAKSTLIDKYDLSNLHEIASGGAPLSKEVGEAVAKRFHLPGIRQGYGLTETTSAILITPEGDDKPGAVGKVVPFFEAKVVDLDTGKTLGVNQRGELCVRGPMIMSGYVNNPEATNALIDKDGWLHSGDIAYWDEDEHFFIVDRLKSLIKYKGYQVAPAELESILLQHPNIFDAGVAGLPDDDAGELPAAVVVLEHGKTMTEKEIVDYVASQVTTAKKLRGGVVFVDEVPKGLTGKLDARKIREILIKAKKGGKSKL
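Biochemical qHTS of compounds, final roughly 60 µM downward over six points, against 10 nM purified firefly luciferase using Km concentrations of substrates (10 uM D-luciferin, 10 uM ATP) in Tris acetate pH 7.5 buffer; luminescence output.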
SMN2 splice enh = SMN2 splice variant enhancement. HEK293 SMN2-luciferase splicing reporter, luminescence, 30-36 h. 210,000 tested, 2.8% active. Potency, µM (highest dose often 46.1 µM), for inactives: at the top dose activity change, positive = activation, usual class: activators; also: % of control where 0% means no effect; nearly all actives have a fitted effect of over 55% in size
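HEK293 cells carry an SMN2 minigene-luciferase reporter in which exon 7 inclusion puts luciferase in frame. Cells were seeded at 2000 cells/well, attached for 10-12 hours, then exposed to compounds for 30-36 hours at 37C before ONE-Glo luminescence.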
ELG1 genotox = inducers of genotoxicity in HEK293T ELG1-luciferase cells; HEK293T ELG1-luciferase reporter, luminescence, 16 h; Potency, µM (series often up to 46 µM), for inactives: at the top dose activity change, positive = activation, hits mostly activators; 330,000 tested, 1.3% active; also: % of control where 0% means no effect; nearly all actives have a fitted effect of over 60% in size
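After overnight (16 hr) compound treatment at 37 °C, ELG1-luciferase HEK293T cells were lysed with ONE-Glo; luminescence quantified 30 min later at room temperature.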
NPC1 prom act = activators of NPC1 promoter | AID 485313 | 320,000 tested, 2.4% active | Potency, µM (highest dose often 9.22 µM), for the others: at the highest dose activation, most hits filed as activators | Huh7 NPC1 promoter luciferase reporter, 24 h; also: % of control where 0% means no effect; nearly all actives have a fitted effect of over 60% in size
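Stably transfected Huh7 (NPC1 promoter→luciferase), 1500 cells/well in Opti-MEM + 10% FBS, 2 h settle, then compound 24 h at 37 °C. Luminescence after 10 min with Amplite reagent.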
ELG1 DNA repair = ELG1-dependent DNA repair inhibition. HEK293T ELG1-luciferase reporter, luminescence, 16 h; DNA damage induced by 5-fluorouridine. Potency, µM (doses to about 46.1 µM), inactives show at the highest dose activity change, negative = inhibition, usual class: inhibitors. 330,000 tested, 2.3% active; also: % is scaled to controls: 0 for no effect and ±100 for the full control effect; nearly all actives have a fitted effect of over 55% in size
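Step one: seed 2,000 cells per well. Step two: pin-transfer compound or DMSO alongside 5-fluorouridine. Step three: incubate 16 hr, 37 °C, 5% CO2. Step four: add ONE-Glo, wait 30 min, read luminescence.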
The depositor's hits bear a star; ? = inconclusive; . = not tested or not shown; [ ] = remark or other dose. An excerpt weighted towards active compounds, which were near 9.2% of everything screened. Calls follow the shape of the dose curve; as a rule, active = well fitted curve in the direction sought with a large enough effect; inconclusive = small, poorly fitted or top-dose-only effect, or another doubt; inactive = no such curve, though single readings can be large; an effect the other way counts as inactive or inconclusive. Potency is read from the fitted curve at half-maximal effect.

SMILES	Rab9 prom act	FLuc counter	SMN2 splice enh	ELG1 genotox	NPC1 prom act	ELG1 DNA repair
O=C(O)c1cccc(-c2nc(-c3ccccc3C(F)(F)F)no2)c1	.	0.169µM*	.	.	.	.
Cc1cc(C)nc(N2CCN(c3ccc(F)cc3)CC2)n1	-0.8%	2.3%	.	0.4%	-3.3%	-5.5%
Cc1c(N=C=O)cccc1N=C=O	.	.	0.5%	.	.	.
Cc1ccc(/C=C/C(=O)NCc2cccs2)c(C)c1	2.82µM*	6.75µM*	.	?	?	?
CC(C)c1ccc(/C=C/C(=O)Nc2ccc(CN3CCOCC3)cc2)cc1	-21.4%	12µM*	.	-14.9%	-13.7%	9.2µM*
COC(=O)c1ccccc1NC(=O)CN1C(=O)COc2ccc(Cl)cc21	.	-7.3%	0.6%	.	.	.
COC(=O)c1sccc1NC(=O)c1cccnc1	.	6.3%	-6.7%	.	.	.
O=C(NNS(=O)(=O)c1ccc2ccccc2c1)c1cccs1	-4.9%	0.2%	2.7%	-2.5%	-1.1%	9.5%
O=C(N/N=C/c1ccc(N2CCOCC2)cc1)c1ccc(O)cc1	15.2%	23.9µM*	.	1.1%	11.6%	?
COc1cccc(CN2CCN(Cc3cc(OC)c(OC)cc3[N+](=O)[O-])CC2)c1	-7.2%	4.9%	-25.2%	0.7%	0.6%	?
Nc1nc2c(c(=O)[nH]1)C(c1ccccc1)C1=C(N2)c2ccccc2C1=O (stereo not drawn)	0.7%	-3.0%	.	3.0%	4.3%	?
Cc1[nH]c2ccccc2c1/C=N/NC(=O)c1cccs1	-1.4%	26.9µM*	?	?	5.6%	?
CSc1nnc2c(n1)OC(c1ccccn1)N(C(C)=O)c1ccccc1-2 (stereo not drawn)	1.7%	-1.1%	-0.1%	-0.3%	-0.4%	2.5%
O=C(COC(=O)c1cc(S(=O)(=O)Nc2ccccc2Cl)ccc1O)Nc1nc2ccccc2s1	?	21.3µM*	15.6%	4.2%	6.2%	?
Nc1c(S(=O)(=O)O)cc(S(=O)(=O)O)c2ccc(N=Nc3ccccc3)c(O)c12	.	.	-8.7%[9.22 µM]	.	.	.
CC1=C(C(=O)Nc2ccc(F)cc2)C(c2ccc(N(C)C)cc2)NC(=O)N1 (stereo not drawn)	.	-0.8%	11.1%	.	.	.
Oc1ccc(-c2nccc(-c3ccc(Cl)cc3Cl)n2)cc1	-6.1%	0.5%	-1.9%	3.9%	-0.7%	-4.2%
CCOc1ccc(C(=O)Nc2ccc3nc(SCC(=O)N4CCOCC4)sc3c2)cc1	.	-17.9%	.	.	.	.
COc1ccc(/C=N/NC(=O)CSCC(=O)Nc2ccccc2)cc1OC	3.9%	-22.7%	.	0.8%	0.2%	-19.5%
CCCCN(C)CCCNC(=O)C1CCN(c2nc3ccc(CC)cc3s2)CC1	.	15.1µM*	-8.0%	.	.	.
CC(=O)N/C(N)=N/c1nc(=O)c2ccccc2s1	2.51µM*	13.5µM*	.	18.3µM*	?	?
COc1ccccc1NC(=O)CSc1nc(=O)n2cc(C)ccc2n1	-1.1%	3.1%	.	-1.4%	-7.9%	-11.9%
CC(C)CC(CO)N1CCN(C(=O)c2cccc(C(F)(F)F)c2)CCC1=O (stereo not drawn)	-1.8%	3.9%	-63.0%	-0.4%	1.7%	3.0%
NC(N)=N/N=C/c1ccc(OCc2ccccc2)cc1	10.9%	?	.	1.3%	23.7%	?
C/C(=N\NC(=O)c1c(Cl)cnn1C)c1cccc(NC(=O)C(C)C)c1	-7.1%	?	-10.1%	-2.5%	-3.4%	?
SMILES	Rab9 prom act	FLuc counter	SMN2 splice enh	ELG1 genotox	NPC1 prom act	ELG1 DNA repair
CCOc1ccc(OCC(=O)NCCS(=O)(=O)N2CCN(c3cccc(Cl)c3)CC2)cc1	.	-2.4%	.	.	.	.
O=S(=O)(c1ccc(-c2nnc(SCc3ccccc3)o2)cc1)N1CCCC1	-4.4%	1.3%	-12.4%	-9.9%	0.0%	?
COC(=O)C1=C(C)NC(C)=C(C(=O)OCCSc2ccccc2)C1C (stereo not drawn)	.	.	-36.2%	.	.	.
CN1CCc2c(OCc3ccc(F)cc3)cccc2C1=O	-7.8%	-10.6%	-13.5%	-2.0%	-8.0%	10.3%
Cc1ccc(NC(=O)Nc2ccc3c(c2)nc(C)n3C)cc1	0.501µM*	3.01µM*	.	?	1.41µM*	?
Cn1c(NC(=O)c2cccnc2)nc2ccccc21	3.55µM*	?	12.6µM*	7.1%	3.16µM*	?
COc1ccc2nc(N(Cc3cccnc3)C(=O)c3ccco3)sc2c1	.	16.9µM*	.	.	.	.
O=C(CNC(=O)c1cccc(Br)c1)NCCc1nc2ccccc2[nH]1	-0.4%	1.6%	-15.7%	-2.1%	-2.6%	11.2%
O=C(CCN1C(=O)S/C(=C/c2ccccc2)C1=O)Nc1ccc(C(=O)O)c(O)c1	24.2%	2.39µM*	.	7.9%	22.5%	0.0%
O=C(CCNC(=O)c1ccc([N+](=O)[O-])cc1)NCCC1=CCCCC1	-2.5%	-2.2%	.	-3.4%	-4.6%	0.0%
Cc1ccc(S(=O)(=O)/N=C(/NC(=S)Nc2ccccc2)c2ccccc2)cc1	2.82µM*	4.78µM*	?	?	3.55µM*	?
CC(=O)Nc1ccc(N/C=C/C(=O)c2ccco2)cc1	1.58µM*	10.7µM*	28.2µM*	4.61µM*	3.16µM*	?
COc1ccc(-n2c(=S)[nH]c3cc(C(=O)Nc4ccccc4OC)ccc3c2=O)c(OC)c1	-2.3%	1.9%	.	-17.9%	-10.8%	16.4µM*
CCOc1ccc(-n2nnnc2SCC(=O)c2ccccc2)cc1	-2.2%	?	-17.9%	9.8%	24.2%	11.1%
Cc1cc(C(=O)CSc2nnc(C3CC3)n2C2CC2)c(C)n1C(C)C	4.9%	12µM*	.	4.3%	5.7%	?
COc1ccccc1-c1cc(C(=O)N2CCOCC2)no1	2.24µM*	13.5µM*	.	2.91µM*	?	?
Cc1ccccc1C(=O)N1CCN(c2ccc(NC(=S)NC(=O)c3ccco3)cc2)CC1	-16.1%	-1.5%	.	-15.8%	-5.6%	?
COc1ccccc1NC(=O)C(C)OC(=O)CCNS(=O)(=O)c1cccc(C(F)(F)F)c1 (stereo not drawn)	-7.1%	.	.	1.3%	0.9%	11.9%
COc1ccc(C2/C=C\CN(S(=O)(=O)c3ccc(C)cc3)CC(=O)N2Cc2cccc(F)c2)cc1 (stereo not drawn)	.	.	.	-1.8%	.	20.6µM*
COc1cccc(-c2nn(-c3ccccc3)cc2/C=C(/NC(=O)c2ccccc2)C(=O)O)c1	-1.3%	26.9µM*	.	1.5%	-0.5%	?
CCCCN(C)CCC(=O)Nc1ccc2c(c1)CCC2	-10.7%	1.1%	.	-10.4%	-11.5%	14.6µM*
